# Results filed as inconclusive are left out. Values without a mark were called inactive. The source made the active and inactive calls. Calls come from the whole dose curve; as a rule, active = well fitted inhibition curve with a large enough effect in the repeat runs; inconclusive = weak or mixed curves; inactive = no such curve, though single readings can be large or run the other way.
# Target: Cytochrome P450 2C19 (Homo sapiens) (UniProt P33261)
# Assay: Cytochrome P450 Family 2 Subfamily C Member 19 (CYP2C19) small molecule antagonists: luciferase reporter qHTS assay (AID 1671197); note: nearly all actives have a fitted effect of over 65% in size
# Conditions: P450-Glo CYP2C19 enzyme, luciferin luminescence, 1 h; series mostly up to 115 µM; activity change, negative = inhibition: at the top concentration
# Text: National Center for Advancing Translational Sciences [NCATS]
# U.S. Environmental Protection Agency [EPA]
# National Institutes of Environmental Health Sciences [NIEHS]
# National Toxicology Program [NTP]
# U.S. Food and Drug Administration [FDA]
# Cytochrome P450 (CYP) enzymes are membrane-bound hemeproteins that play a key role in metabolism of drugs and xenobiotics. Evaluation of the effect of chemicals on CYP isozymes is useful to minimize the adverse drug reactions and toxicities in drug development process. Tox21 chemicals were tested for their effect on CYP enzyme activities by using P450-Glo (TM) screening systems (Promega Corporation, Madison, WI). These systems provide a luminescent method containing proluciferin substrates and are converted to luciferin products by CYP isozymes. The luciferin products formed are detected with a luciferin detection reagent, and the amount of light produced is proportional to CYP activity. P450-Glo (TM) CYP2C19 screening system (Catalog. No. V9880) was used to detect the compounds that interfere in CYP2C19 activity. The positive control compound used for CYP2C19 assay is ketoconazole (Sigma-Aldrich, St. Louis, MO).
# Tox21 Assay Protocol Summary:
# Two ul of enzyme-substrate mix was dispensed into medium binding white/solid 1536-well plates (Greiner Bio-One North America Inc., Monroe, NC) using a BioRaptr Flying Reagent Dispenser (FRD, Beckman Coulter, Brea, CA). Compounds dissolved in DMSO and positive control (ketoconazole) were transferred to the assay plates at 23 nl using a Pintool station (Wako, San Diego, CA). The assay plates were incubated at room temperature for 10 min. Then 2 ul of NADPH regeneration solution was added to each well of the assay plates using an FRD and incubated at 37C for 1 h. The reaction was stopped by adding 4 ul of detection reagent using an FRD and after 20 min incubation at room temperature the luminescence signal was measured using a ViewLux plate reader (Perkin Elmer, Shelton, CT). Data were expressed as relative luminescence units.
# % is set by controls: 0 for no effect and ±100 for the full control effect; potency is the fitted concentration of half-maximal effect.
# Chain of Cytochrome P450 2C19 (Homo sapiens) (P33261 whole entry, looked up): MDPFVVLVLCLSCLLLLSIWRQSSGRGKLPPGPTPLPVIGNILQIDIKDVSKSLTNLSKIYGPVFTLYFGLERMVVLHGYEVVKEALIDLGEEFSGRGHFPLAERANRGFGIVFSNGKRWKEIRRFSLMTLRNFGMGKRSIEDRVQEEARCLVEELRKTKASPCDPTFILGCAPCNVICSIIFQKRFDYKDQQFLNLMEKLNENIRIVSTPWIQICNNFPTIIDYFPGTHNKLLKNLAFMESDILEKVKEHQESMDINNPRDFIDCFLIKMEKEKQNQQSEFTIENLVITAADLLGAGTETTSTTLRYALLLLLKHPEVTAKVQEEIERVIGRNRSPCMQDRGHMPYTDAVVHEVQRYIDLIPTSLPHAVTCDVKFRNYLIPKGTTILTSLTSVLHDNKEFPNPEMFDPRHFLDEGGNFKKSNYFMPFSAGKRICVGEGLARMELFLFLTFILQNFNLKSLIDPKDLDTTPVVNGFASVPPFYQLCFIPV
SMILES,"activity change, negative = inhibition",Potency
Cc1ccccc1C(=O)Nc1ccc(C(=O)N2CCCC(O)c3cc(Cl)ccc32)c(C)c1 (stereo not given),-4.34% [at 52.9 µM],–
CC1=C2[C@H](/C=C(\C)C(=O)O)CC[C@@H](C)[C@H]2CC1,–,73.7 µM (active)
CC(=O)Oc1cc(C(C)C)c(OCCN(C)C)cc1C,39.4% [at 52.9 µM],–
CCCCCCCCCCCCCCCCOP(=O)([O-])OCC[N+](C)(C)C,11.2% [at 52.9 µM],–
CN(CCCN1c2ccccc2CCc2ccccc21)CC(=O)c1ccc(Cl)cc1,–,3.47 µM (active)
COc1ccc(Nc2ccc(OC)cc2)cc1,–,2.29 µM (active)
CCCCOc1cc(C(=O)NCCN(CC)CC)c2ccccc2n1,–,34.7 µM (active)
O=C1Nc2ccc([N+](=O)[O-])cc2C1=O,–,5.63 µM (active)
CCN1CC(CCN2CCOCC2)C(c2ccccc2)(c2ccccc2)C1=O (stereo not given),-24% [at 52.9 µM],–
CCOC(=O)CS,–,82 µM (active)
CC(C)Nc1nc(N)nc(Cl)n1,5.89%,–
CCCCC1CCC(=O)O1 (stereo not given),22.7%,–
NNS(=O)(=O)c1ccc(Oc2ccc(S(=O)(=O)NN)cc2)cc1,–,10 µM (active)
C[C@]12CCC(=O)C=C1CC[C@@H]1[C@@H]2CC[C@@]2(C)[C@H]1CC[C@]2(O)C(=O)CO,–,8.71 µM (active)
CCCCCCCCCC#N,-16.7%,–
O=c1[nH]c(=O)n([C@H]2C[C@H](O)[C@@H](CO)O2)cc1C(F)(F)F,-8.2% [at 52.9 µM],–
COC(C)CCO (stereo not given),3.54%,–
CCc1cc2cc(OC)c(OC)cc2c(Cc2ccccc2)n1,–,17.4 µM (active)
COc1nc(C)nc(NC(=O)NS(=O)(=O)c2ccccc2OCCCl)n1,-11.7%,–
CC(C)c1ccccc1,-2.74%,–

SMILES,"activity change, negative = inhibition",Potency
CN1C(=O)CC(c2ccccc2)C1=O (stereo not given),3.94% [at 52.9 µM],–
CC(C)S,-28.6%,–
CCCCC(CC)COC(=O)COc1cc(Cl)c(Cl)cc1Cl (stereo not given),–,7.1 µM (active)
OCc1c2ccccc2cc2ccccc12,–,35.7 µM (active)
Cc1cc2nc(N)sc2cc1C,–,28.5 µM (active)
Cc1c(C(=O)NCCO)[n+](=O)c2ccccc2n1[O-],-8.13% [at 52.9 µM],–
NCCC(O)(P(=O)(O)O)P(=O)(O)O,14.8% [at 52.9 µM],–
CN1CCN(N)CC1,1.6% [at 52.9 µM],–
Cc1c[nH]c(=S)[nH]c1=O,–,79.9 µM (active)
CCC(=O)Nc1ccc(O)cc1,18.6% [at 52.9 µM],–
CN1[C@@H]2CC[C@H]1CC(OC(=O)c1c[nH]c3ccccc13)C2 (stereo not given in full),19.7% [at 52.9 µM],–
CN1CCN(c2c(F)cc3c(=O)c(C(=O)O)cn(CCF)c3c2F)CC1,21% [at 52.9 µM],–
CC(=O)O[C@H]1CC[C@@]2(C)C(=CC[C@@H]3[C@@H]2CC[C@]2(C)C(C(C)=O)=CC[C@@H]32)C1,13.9% [at 52.9 µM],–
COc1cc(Cl)ccc1Cl,10.5%,–
CC1=C(CC(=O)O)c2cc(F)ccc2/C1=C\c1ccc(S(C)(=O)=O)cc1,-3.76% [at 52.9 µM],–
CNCCC(Oc1ccccc1OC)c1ccccc1 (stereo not given),1.1% [at 52.9 µM],–
Cc1ccc([N+](=O)[O-])c(N)c1,–,38.9 µM (active)
Cc1onc(-c2ccccc2)c1C(=O)Cl,-8.22% [at 52.9 µM],–
CCCCNc1ccc(C(=O)OCCN(CC)CC)cc1,34.1% [at 52.9 µM],–
CC(C)O,-14.5%,–

# From PubChem BioAssay (Tox21)
